Experiment [1] is described as follows: qHTS profiling of the MIPE4 collection as inhibitors of Plasmodium falciparum (3D7) proliferation (AID 743344).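 Further: scaled between DMSO vehicle wells and 0.29 µM artemisinin as full inhibition.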 To be noted: P. falciparum 3D7 in erythrocytes, SYBR Green DNA fluorescence, 72 h; at 28.5 µM. The method in brief: (§1)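 Erythrocytes infected with P. falciparum (0.3% parasitemia, 2.5% hematocrit) incubated with compounds 72 h at 37 C, 5% CO2. Lysis with saponin/Triton buffer containing SYBR Green I, overnight at room temperature in the dark; DNA fluorescence (485/535 nm) normalised to 0.29 uM artemisinin and DMSO.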
In general terms: In qHTS, concentration-response curves come from the screen itself.

The nature of experiment [2]: qHTS profiling of the MIPE4 collection as inhibitors of Plasmodium falciparum (DD2) proliferation (AID 743345). To be noted: P. falciparum Dd2 in erythrocytes, SYBR Green DNA, 72 h; at 28.5 µM unless noted. The method in brief:
as §1

The nature of experiment [3]: qHTS profiling of the MIPE4 collection as inhibitors of Plasmodium falciparum (DD2) proliferation (Rep 2) (AID 743346). To be noted: P. falciparum Dd2 in erythrocytes, SYBR Green DNA, 72 h; at 28.5 µM. In outline: as §1
Experiment [4] can be described thus: qHTS profiling of the MIPE4 collection as inhibitors of Plasmodium falciparum (HB3) proliferation (AID 743347).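 Further: plate controls were DMSO vehicle wells for no effect and artemisinin wells for full effect.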 The note with it: P. falciparum HB3 in erythrocytes, SYBR Green DNA, 72 h; at 28.5 µM. The method in brief: as §1

Molecules are shown by their SMILES.

In the case of `c1cc2c(cc1[C@H]1OC[C@H]3[C@H]1CO[C@H]3c1ccc3c(c1)OCO3)OCO2`, in experiment [1], the parasite growth, % of DMSO control turned out to be 104%. The parasite growth remaining, % of DMSO control (lower = more inhibition) in experiment [2] was determined as 91.9%. Further, the parasite growth, % of control (lower = inhibition) in experiment [3] is 126%. Moreover, the growth, % of control in experiment [4] came to 107%.
Consider `C[C@]12CCC(=O)C(O)=C1CC[C@@H]1[C@H]3CCC(=O)[C@@]3(C)CC[C@@H]12`, for which the parasite growth, % of DMSO control in experiment [1] was determined as 77.1%. The parasite growth remaining, % of DMSO control (lower = more inhibition) in experiment [2] amounted to 94.3%. Moreover, the parasite growth, % of control (lower = inhibition) in experiment [3] is 71.5%. Moreover, the growth, % of control in experiment [4] turned out to be 54.8%.
As to `O=c1[nH]c2ccc(Cl)cc2c(N[C@@H]2CN3CCC2CC3)c1-c1nc2ccccc2[nH]1`, the parasite growth, % of DMSO control in experiment [1] was 5.05%. In addition, the parasite growth remaining, % of DMSO control (lower = more inhibition) in experiment [2] is 5.74%. Besides, the parasite growth, % of control (lower = inhibition) in experiment [3] came out at 8.84%. The compound also had a growth, % of control in experiment [4] of 2.7%.
Taken in the same sequence, the figures for `COc1ccc(N(C(=O)Oc2c(C)cccc2C)c2ccnc(Nc3ccc(N4CCN(C)CC4)cc3)n2)c(OC)c1` were 5.18%, 6.94%, 20.9% and 9.74%.
Turning to `CN1[C@H]2CC(O)C[C@H]1[C@H]1O[C@H]12` (stereo partly drawn), the parasite growth, % of DMSO control in experiment [1] was 11.1%. The parasite growth remaining, % of DMSO control (lower = more inhibition) in experiment [2] is 12.2%. The parasite growth, % of control (lower = inhibition) in experiment [3] turned out to be 28.8%. Also, the growth, % of control in experiment [4] is 7.31%.
In the case of `CC(=Cc1csc(C)n1)[C@@H]1C[C@H]2O[C@@H]2CCC[C@H](C)[C@@H](O)[C@@H](C)C(=O)C(C)(C)[C@@H](O)CC(=O)O1`, the parasite growth, % of DMSO control in experiment [1] came out at 14.6%. Also, the parasite growth remaining, % of DMSO control (lower = more inhibition) in experiment [2] turned out to be 16.1%. Moreover, the parasite growth, % of control (lower = inhibition) in experiment [3] came to 36.4%. In experiment [4], the growth, % of control stood at 12.9%.
As for `O=C(O)CNC(=O)c1c(O)c2ccccc2n(Cc2ccccc2)c1=O`, the parasite growth, % of DMSO control in experiment [1] was 88%. Moreover, the parasite growth remaining, % of DMSO control (lower = more inhibition) in experiment [2] was determined as 93.4%. The parasite growth, % of control (lower = inhibition) in experiment [3] turned out to be 75.1%. In addition, in experiment [4], the growth, % of control is 105%.
In turn, `CC1=C(O)C(=O)C=C2C1=CC=C1[C@@]2(C)CC[C@@]2(C)[C@@H]3C[C@](C)(C(=O)O)CC[C@]3(C)CC[C@]12C` gave a parasite growth, % of DMSO control in experiment [1] of 8.49%. For the same compound, the parasite growth remaining, % of DMSO control (lower = more inhibition) in experiment [2] came to 7.57%. Further, in experiment [3], the parasite growth, % of control (lower = inhibition) is 16.2%. In experiment [4], the growth, % of control was determined as 8.31%.
Taken in the same sequence, the figures for `CC(=O)N(C)c1cccc(-c2ccnc3c(C(=O)c4cccs4)cnn23)c1` were 44.9%, 66.2%, 51.9% and 50.4%.
In experiment [1], `CC(C)N(CCNC(=O)CN1CCCC1=O)C(C)C` had a parasite growth, % of DMSO control of 101%. In experiment [2], the parasite growth remaining, % of DMSO control (lower = more inhibition) is 17.4%. In experiment [3], the parasite growth, % of control (lower = inhibition) is 121%. Also, the growth, % of control in experiment [4] was found to be 108%.
In turn, `COc1ccc2c(c1)[C@]13CCCCC1C(C2)N(C)CC3` (stereo partly drawn) returned a parasite growth, % of DMSO control in experiment [1] of 92.5%. Besides, the parasite growth remaining, % of DMSO control (lower = more inhibition) in experiment [2] is 85.3%. Further, the parasite growth, % of control (lower = inhibition) in experiment [3] was determined as 52.9%. The compound also registered a growth, % of control in experiment [4] of 323%.
With `COC1=C[C@@H]2[C@@H]3Cc4ccc(OC)c(O)c4[C@]2(CCN3C)CC1=O`, in experiment [1], the parasite growth, % of DMSO control was found to be 102%. Also, in experiment [2], the parasite growth remaining, % of DMSO control (lower = more inhibition) is 84.4%. Further, in experiment [3], the parasite growth, % of control (lower = inhibition) worked out at 34.6%. In experiment [4], this compound yielded a growth, % of control of 106%.
For `COc1cccc2c1[C@]13CCN(CC4CC4)[C@H](C2)[C@]1(OC)CCC(=O)C3`, the parasite growth, % of DMSO control in experiment [1] is 98.3%. Also, the parasite growth remaining, % of DMSO control (lower = more inhibition) in experiment [2] stood at 102%. In addition, the parasite growth, % of control (lower = inhibition) in experiment [3] stood at 31.9%. Moreover, the growth, % of control in experiment [4] came out at 69.1%.
Taken in the same sequence, the figures for `C[C@]12COC(=O)C[C@@H]1CC[C@@H]1[C@H]2CC[C@@]2(C)[C@H]1CC[C@]2(C)O` were 89.9%, 96.6%, 93% and 93.7%.
Turning to `C[C@@H]1CC[C@H]2[C@@H](C)C(=O)O[C@@H]3O[C@@]4(C)CC[C@H]1[C@]32OO4`, the parasite growth, % of DMSO control in experiment [1] turned out to be 22.6%. The parasite growth remaining, % of DMSO control (lower = more inhibition) in experiment [2] turned out to be 7.95%. For the same compound, the parasite growth, % of control (lower = inhibition) in experiment [3] amounted to 7.78%. Also, the growth, % of control in experiment [4] is 7.52%.
Taken in the same sequence, the figures for `C[C@@H]1CC[C@@]2(OC1)O[C@H]1C[C@H]3[C@@H]4CC=C5C[C@@H](O[C@@H]6O[C@H](CO)[C@@H](O[C@@H]7O[C@@H](C)[C@H](O)[C@@H](O)[C@@H]7O)[C@H](O)[C@@H]6O[C@@H]6O[C@@H](C)[C@H](O)[C@@H](O)[C@@H]6O)CC[C@]5(C)[C@@H]4CC[C@]3(C)[C@@H]1[C@H]2C` were 57.2%, 52.8%, 61.5% and 28.8%.
With `CC[C@@H]1[C@@H](C)O[C@@](O)([C@@H](C)[C@H](O)[C@H](C)[C@H]2OC(=O)C=CC=C[C@@H](C)[C@@H]([C@@H](C)[C@@H](O)[C@H](C)[C@@]3(O)C[C@H](O[C@H]4C[C@H](O)[C@H](O)[C@H](C)O4)[C@H](CC)[C@@H](C)O3)OC(=O)C=CC=C[C@@H]2C)C[C@H]1O[C@H]1C[C@H](O)[C@H](O)[C@H](C)O1`, the parasite growth, % of DMSO control in experiment [1] is 49.6%. Also, the parasite growth remaining, % of DMSO control (lower = more inhibition) in experiment [2] is 6.07%. Also, in experiment [3], the parasite growth, % of control (lower = inhibition) is 25.8%. The growth, % of control in experiment [4] came to 47.6%.
In turn, `CC(=Cc1csc(C)n1)[C@@H]1C[C@H]2O[C@]2(C)CCC[C@H](C)[C@@H](O)[C@@H](C)C(=O)C(C)(C)[C@@H](O)CC(=O)O1` displayed a parasite growth, % of DMSO control in experiment [1] of 15.3%. In addition, in experiment [2], the parasite growth remaining, % of DMSO control (lower = more inhibition) amounted to 15.7%. Also, in experiment [3], the parasite growth, % of control (lower = inhibition) came out at 35.2%. In experiment [4], this compound registered a growth, % of control of 16.9%.
On to `C[C@@H]1[C@H](O)[C@@H](C)C=CC=CCCC=CC=CC=CC=C[C@H](O[C@H]2O[C@@H](C)[C@H](O)[C@@H](N)[C@@H]2O)CC2O[C@](O)(C[C@@H](O)[C@H](O)CC[C@@H](O)C[C@@H](O)C[C@@H](O)CC(=O)O[C@H]1C)C[C@H](O)[C@H]2C(=O)O`, for which the parasite growth, % of DMSO control in experiment [1] was found to be 94.4%. In experiment [2], the parasite growth remaining, % of DMSO control (lower = more inhibition) came to 103%. The parasite growth, % of control (lower = inhibition) in experiment [3] came to 97.5%. In addition, in experiment [4], the growth, % of control was found to be 83.8%.
Consider `C#C[C@]1(O)C=C[C@@H]2[C@@H]3CCC4=CC(=O)CC[C@@H]4[C@H]3CC[C@@]21CC`, for which the parasite growth, % of DMSO control in experiment [1] amounted to 10.4%. Besides, the parasite growth remaining, % of DMSO control (lower = more inhibition) in experiment [2] worked out at 59.4%. Besides, the parasite growth, % of control (lower = inhibition) in experiment [3] came to 26.2%. In experiment [4], this compound registered a growth, % of control of 41.2%.
`CC(C)(O)C=CC(=O)[C@](C)(O)[C@H]1[C@H](O)C[C@]2(C)[C@@H]3CC=C4[C@@H](C=C(O)C(=O)C4(C)C)[C@]3(C)C(=O)C[C@@]12C` gave a parasite growth, % of DMSO control in experiment [1] of 5.63%. In experiment [2], the parasite growth remaining, % of DMSO control (lower = more inhibition) is 7.06%. In addition, the parasite growth, % of control (lower = inhibition) in experiment [3] was 21.6%. Moreover, in experiment [4], the growth, % of control turned out to be 7.62%.
For the compound `c1ccc2c(CN3CCNCC3)cccc2c1`, in experiment [1], the parasite growth, % of DMSO control amounted to 85.3%. Besides, the parasite growth remaining, % of DMSO control (lower = more inhibition) in experiment [2] worked out at 53.1%. For the same compound, the parasite growth, % of control (lower = inhibition) in experiment [3] was found to be 43.2%. Besides, the growth, % of control in experiment [4] was determined as 109%.

Values taken from PubChem BioAssay (NCATS).
